Measurements taken from paper PMC7819943, “Rice protein-binding microarrays: a tool to detect cis-acting elements near promoter regions in rice”.
Whole data set: some 39,000 sequences, median “fluorescence intensity (a.u.)” near 4,300, cut for the highest 2% near 39,000. The entries come from a sample that favours the highest values as a whole.

Target: T1, OsSMF1 (Oryza sativa, UniProt Q6ZLB0 1-436)
T1 sequence: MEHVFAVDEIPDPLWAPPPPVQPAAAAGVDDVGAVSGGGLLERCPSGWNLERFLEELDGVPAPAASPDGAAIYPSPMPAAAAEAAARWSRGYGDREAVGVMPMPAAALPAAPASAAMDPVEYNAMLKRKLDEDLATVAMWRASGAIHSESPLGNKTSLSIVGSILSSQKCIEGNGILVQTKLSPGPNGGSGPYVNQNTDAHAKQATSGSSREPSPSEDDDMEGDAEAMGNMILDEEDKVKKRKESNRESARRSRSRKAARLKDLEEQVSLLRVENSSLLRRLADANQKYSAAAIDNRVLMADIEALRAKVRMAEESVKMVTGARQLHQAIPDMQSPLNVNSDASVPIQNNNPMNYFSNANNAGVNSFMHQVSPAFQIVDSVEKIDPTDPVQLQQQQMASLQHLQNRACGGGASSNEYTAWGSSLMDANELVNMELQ
Assay: protein-binding microarray (RPBM); PBS, 2% BSA, 51.3 ng/ul salmon testes DNA, 50 uM zinc acetate, 200 nM TF, 25 C, 1 h; high values mean tight binding
Conditions: protein: recombinant; tags: N-terminal polyhistidine and DsRed monomer fusion (pET32a); chain copies: 2; label: CyDye5-dUTP incorporated in the synthesized complementary strand; 3' TTTTT single-stranded linker to array surface; dsDNA, one strand shown
Summary of the method: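 In PBS with 2% BSA, salmon testes DNA and 50 µM zinc acetate, 200 nM protein was incubated on a custom Agilent array at 25 °C for 1 h and then washed off. The array had been made double-stranded by primer extension with Cy5-dUTP and blocked with 2% BSA. The proteins were transcription factors fused N-terminally to polyhistidine and DsRed, expressed in E. coli BL21-CodonPlus and purified on Ni–NTA. The binding signal is per-feature fluorescence intensity (arbitrary units) from an Axon 4000B scanner.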

Sequence | binding signal
TAACAAATAACCTTAAGTCCTTAACAAATAATAAGTGCACCGGAGTCACCTAGTGCAG | 3190 fluorescence intensity (a.u.)
TATGACATGTGGGCCAACTGCCAAGCAGCCTTACTTGACGCGGAGTCACCTAGTGCAG | 3360 fluorescence intensity (a.u.)
TCCACCCCACGTCCTCCTCCTCCCCAGCAGTCCCACCCGCCGGAGTCACCTAGTGCAG | 3570 fluorescence intensity (a.u.)
TCCTGTCCTTCTTTCTCTTCAAGTCCTTCCTCTTCACTCCCGGAGTCACCTAGTGCAG | 65500 fluorescence intensity (a.u.)
CATACATGGAAAAGACAAATCGCCTGGTGCATGAGGCGCTCGGAGTCACCTAGTGCAG | 40600 fluorescence intensity (a.u.)
TTGAAACTGTGCATGCGCATCACCTTCATGCCCAAAATTTCGGAGTCACCTAGTGCAG | 3160 fluorescence intensity (a.u.)
ATAATGCATTTAGTATTGCCACCCTGTACTAATAGATGTTCGGAGTCACCTAGTGCAG | 3810 fluorescence intensity (a.u.)
TGTGTGCGTGTGTTGTGACTTATGATGTGTTTCTTAAGAACGGAGTCACCTAGTGCAG | 4170 fluorescence intensity (a.u.)
GCTGGCTGGATTGCCACGTGTATGTCACGTAGGATAAAACCGGAGTCACCTAGTGCAG | 14300 fluorescence intensity (a.u.)
TTCGCTGACACGCCCCGTCCACTCTTGTCCACGCTGCGCCCGGAGTCACCTAGTGCAG | 3380 fluorescence intensity (a.u.)
GATTGTTGGTAGCTAGGTAGCTGTGGCCAAGAAAGTGAGACGGAGTCACCTAGTGCAG | 3810 fluorescence intensity (a.u.)
ATGAACTCATGCAACATTACTGGCTGATGCATCAACTTTACGGAGTCACCTAGTGCAG | 3270 fluorescence intensity (a.u.)
GTGCTGTTCCTGCATGTGCATGCATGTATGAGTACGTACGCGGAGTCACCTAGTGCAG | 3910 fluorescence intensity (a.u.)
TATGAGTATCCTATATACATATATATACATATATATATACCGGAGTCACCTAGTGCAG | 27300 fluorescence intensity (a.u.)
GCGTCATCATGACATGCCACGTCAGCACATGGAGCGGGTTCGGAGTCACCTAGTGCAG | 26100 fluorescence intensity (a.u.)
CCGATCTCCACCACCACCACCACCACGCGGGCGCGCGCACCGGAGTCACCTAGTGCAG | 4580 fluorescence intensity (a.u.)
AACCACGTATGCGCCACGTCATCCAAAACCGCCTTCAAAACGGAGTCACCTAGTGCAG | 14400 fluorescence intensity (a.u.)
AGTTAATGGAGGAGCCACCGCCACGTAAGTGCCACGTAGGCGGAGTCACCTAGTGCAG | 56200 fluorescence intensity (a.u.)
TCTCGCCTACCACCAAGCTCATCTCGTTTCGTTAGCTACCCGGAGTCACCTAGTGCAG | 41600 fluorescence intensity (a.u.)
TGGCGGTTTGGAAGGCGGTTTTGGCTGACGTGGCGTCTACCGGAGTCACCTAGTGCAG | 43800 fluorescence intensity (a.u.)
GGTTCCATGCCTCGCCGTTTATCTATCTAATTTACTAGCACGGAGTCACCTAGTGCAG | 3170 fluorescence intensity (a.u.)

Sequence | binding signal
AGTATTTTAAATCATATACAAGTACGTCACATCATCACTCCGGAGTCACCTAGTGCAG | 3720 fluorescence intensity (a.u.)
AGCACCACGGTCAATGCCACGTATGTGCCACGTCATCCAACGGAGTCACCTAGTGCAG | 46600 fluorescence intensity (a.u.)
GCTTGCCGACGCCGACGCCGCCGCCGCCACCGCCGTGGCGCGGAGTCACCTAGTGCAG | 4150 fluorescence intensity (a.u.)
TGTATTTTCTGACGTTGGTAGCACGGTAGCACCCGATATTCGGAGTCACCTAGTGCAG | 4250 fluorescence intensity (a.u.)
TCAGGATGACTCGAAGTCGAATCCGCGTAATACGCTGGCGCGGAGTCACCTAGTGCAG | 3370 fluorescence intensity (a.u.)
CATCTAATTGCCACATAAGCGCCACGTCAACGACACGTTGCGGAGTCACCTAGTGCAG | 41300 fluorescence intensity (a.u.)
GAAGTGCCACGTAAGCACCACATCAATGCCACGTCAGATGCGGAGTCACCTAGTGCAG | 38800 fluorescence intensity (a.u.)
AATTTGGATTTGAATTATATCTGATTCAAATTTGAATTTGCGGAGTCACCTAGTGCAG | 3270 fluorescence intensity (a.u.)
CTCTCCTCCTTTCTTCTCCAAGTCAACAGTTCCTACGCTACGGAGTCACCTAGTGCAG | 3360 fluorescence intensity (a.u.)
AGATTAAGGAGTCCTCCATCTATATAATCCAATCTATCTCCGGAGTCACCTAGTGCAG | 21400 fluorescence intensity (a.u.)
CGTATCTCATCTTTTCGTTTATACTTATACTTATCAGTCACGGAGTCACCTAGTGCAG | 3230 fluorescence intensity (a.u.)
GGCGGCGCCGACGACTCCGCGCCGCTCGGCCTCATCGTCGCGGAGTCACCTAGTGCAG | 3190 fluorescence intensity (a.u.)
GGGGAAGGAGAAGAGGAAGGAGAGGGGAGGAGGAGGAGGGCGGAGTCACCTAGTGCAG | 3770 fluorescence intensity (a.u.)
TCATTTCTAATGTAAATTATCTTTTGCGTAAGTAATTTCTCGGAGTCACCTAGTGCAG | 3230 fluorescence intensity (a.u.)
TCTGACTGCCTCCGTCACTCCGTGCCTCGTTGGGAGCAGCCGGAGTCACCTAGTGCAG | 5300 fluorescence intensity (a.u.)
CCATCTCGGCCCATGAGGATGCTGACGTCACCGCGTCGTCCGGAGTCACCTAGTGCAG | 42700 fluorescence intensity (a.u.)
TTATTAAGCCTAATTAATCCATCATTAGTAAATATTTACTCGGAGTCACCTAGTGCAG | 3780 fluorescence intensity (a.u.)
GAATAGAACATGTACAGTGACACATCTGCATTGGAAGCGTCGGAGTCACCTAGTGCAG | 7380 fluorescence intensity (a.u.)
AGTTTCCGAGAGCGAGCGAGAGAGAGAGAGAGAGAGAGAGCGGAGTCACCTAGTGCAG | 3220 fluorescence intensity (a.u.)
ATCTTGCCGAAGTTGTTGGTGACGAAGTCGAGGCTGCCGACGGAGTCACCTAGTGCAG | 3180 fluorescence intensity (a.u.)
CACAAATGAAGAAACAAGGTGTTGCATCACCAGTCATGGGCGGAGTCACCTAGTGCAG | 6740 fluorescence intensity (a.u.)
